Read-out in experiment [1]: Human Leukocyte Antigen - DR isotype (HLADR), HLA-DRA (gene 3122)
Briefly: BSK_BE3C_HLADR: BioMAP Diversity Plus: BE3C Assay for Human Leukocyte Antigen - DR isotype (HLADR) Biomarker Activity (AID 2283032). The following applies: primary human bronchial epithelial cells; actives raise or lower the signal. The method, boiled down:
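Cell-surface HLA-DR ELISA readout at 24 h after dosing in the BE3C primary human lung bronchial epithelial system; gain or loss of signal against DMSO, with parallel sulforhodamine B staining of total protein for overt cytotoxicity.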

Read-out in experiment [2]: Vascular cell adhesion molecule 1 (VCAM1), VCAM1 (gene 7412)
Briefly: BSK_4H_VCAM1: BioMAP Diversity Plus: 4H Assay for Vascular cell adhesion molecule 1 (VCAM1) Biomarker Activity (AID 2283033).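 On outcome: cell-surface VCAM-1 protein measured by ELISA.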 The following applies: primary human endothelial cells (HUVEC); actives raise or lower the signal. The procedure, abridged:
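VCAM-1 ELISA read 24 h after chemical dosing of HUVEC in the BioMAP 4H system, with gain or loss of signal fitted relative to DMSO. Parallel SRB staining (560 nm) checked overt cytotoxicity.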

Read-out in experiment [3]: Interferon-gamma inducible Protein 10 (IP10), CXCL10 (gene 3627)
Nature of the experiment: BSK_BE3C_IP10: BioMAP Diversity Plus: BE3C Assay for Interferon-gamma inducible Protein 10 (IP10) Biomarker Activity (AID 2283034). The following applies: primary human bronchial epithelial cells; actives raise or lower the signal. The procedure, abridged: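 IP-10 quantified by ELISA in human primary bronchial epithelial cell cultures at 24 hours post-dosing. Gain or loss of signal fitted relative to DMSO; parallel SRB staining assessed overt cytotoxicity.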

Read-out in experiment [4]: Monokine induced gamma interferon (MIG), CXCL9 (gene 4283)
Briefly: BSK_BE3C_MIG: BioMAP Diversity Plus: BE3C Assay for Monokine induced gamma interferon (MIG) Biomarker Activity (AID 2283035). The settings on record: primary human bronchial epithelial cells; actives raise or lower the signal. The method, boiled down:
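Dose cells (human primary bronchial epithelial), incubate 24 h, quantify MIG by ELISA, then fit concentration–response in both directions relative to DMSO control.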

Read-out in experiment [5]: Transforming growth factor beta 1 (TGFb1), TGFB1 (gene 7040)
Briefly: BSK_BE3C_TGFb1: BioMAP Diversity Plus: BE3C Assay for Transforming growth factor beta 1 (TGFb1) Biomarker Activity (AID 2283036;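 on outcome: TGF-b1 protein level measured by ELISA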). The settings on record: primary human bronchial epithelial cells; actives raise or lower the signal. The method, boiled down:
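ELISA readout of TGF-b1 from human lung bronchial epithelial primary cells, taken 24 h post-treatment. Gain or loss of signal fitted relative to DMSO baseline, with parallel SRB staining for overt cytotoxicity.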

Read-out in experiment [6]: urokinase plasminogen activator (uPA), PLAU (gene 5328)
Briefly: BSK_BE3C_uPA: BioMAP Diversity Plus: BE3C Assay for urokinase plasminogen activator (uPA) Biomarker Activity (AID 2283038).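 On outcome: uPA protein level quantified by ELISA in cell cultures; uPA read one day after compound addition.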 The settings on record: primary human bronchial epithelial cells; actives raise or lower the signal. The procedure, abridged:
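ELISA read-out of uPA in human lung primary bronchial epithelial cultures, 24 h post-dosing. Gain or loss of signal fitted bidirectionally relative to DMSO baseline; cytotoxicity checked in parallel cultures via SRB total protein stain.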

Read-out in experiment [7]: Urokinase-type plasminogen activator receptor (uPAR), PLAUR (gene 5329)
Nature of the experiment: BSK_BE3C_uPAR: BioMAP Diversity Plus: BE3C Assay for Urokinase-type plasminogen activator receptor (uPAR) Biomarker Activity (AID 2283039).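 Further: cells exposed to compound for one day before measurement.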 The following applies: primary human bronchial epithelial cells; actives raise or lower the signal. The method, boiled down: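 uPAR levels were measured by ELISA after 24 h compound treatment of primary human bronchial epithelial cells, fitted in both directions relative to DMSO. Parallel SRB staining served as the cytotoxicity read-out.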

Read-out in experiment [8]: Interleukin-6 (IL6), IL6 (gene 3569)
Briefly: BSK_CASM3C_IL6: BioMAP Diversity Plus: CASM3C Assay for Interleukin-6 (IL6) Biomarker Activity for (AID 2283040). The settings on record: primary human coronary artery smooth muscle cells; actives raise or lower the signal.

Read-out in experiment [9]: Tissue plasminogen activator (tPA), PLAT (gene 5327)
Nature of the experiment: BSK_BE3C_tPA: BioMAP Diversity Plus: BE3C Assay for Tissue plasminogen activator (tPA) Biomarker Activity (AID 2283041).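 On outcome: tPA level quantified by ELISA one day after compound addition.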 The settings on record: primary human bronchial epithelial cells; actives raise or lower the signal. The procedure, abridged: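 tPA measured by ELISA 24 h after dosing human primary bronchial epithelial cells (BE3C system). Changes in either direction were fitted against DMSO. Parallel cultures were stained with SRB to flag overt cytotoxicity.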

Read-out in experiment [10]: Interleukin-8 (IL8), CXCL8 (gene 3576)
Briefly: BSK_CASM3C_IL8: BioMAP Diversity Plus: CASM3C Assay for Interleukin-8 (IL8) Biomarker Activity (AID 2283042).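 Further: IL-8 protein level quantified by ELISA.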 The following applies: primary human coronary artery smooth muscle cells; actives raise or lower the signal.

Read-out in experiment [11]: Human Leukocyte Antigen - DR isotype (HLADR), HLA-DRA (gene 3122)
Nature of the experiment: BSK_CASM3C_HLADR: BioMAP Diversity Plus: CASM3C Assay for Human Leukocyte Antigen - DR isotype (HLADR) Biomarker Activity (AID 2283043).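 Further: cell-surface HLA-DR protein level quantified by ELISA.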 The settings on record: primary human coronary artery smooth muscle cells; actives raise or lower the signal.

Read-out in experiment [12]: Macrophage colony-stimulating factor (MCSF), CSF1 (gene 1435)
Briefly: BSK_CASM3C_MCSF: BioMAP Diversity Plus: CASM3C Assay for Macrophage colony-stimulating factor (MCSF) Biomarker Activity (AID 2283044).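 Further: M-CSF protein amount quantified by ELISA after 24 h exposure.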 The settings on record: primary human coronary artery smooth muscle cells; actives raise or lower the signal.

Read-out in experiment [13]: Low-density lipoprotein receptor (LDLR), LDLR (gene 3949)
Briefly: BSK_CASM3C_LDLR: BioMAP Diversity Plus: CASM3C Assay for Low-density lipoprotein receptor (LDLR) Biomarker Activity (AID 2283045).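 Further: LDLR protein level on the cell surface quantified by ELISA.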 The settings on record: primary human coronary artery smooth muscle cells; actives raise or lower the signal.

Read-out in experiment [14]: Monocyte Chemoattractant Protein-1 (MCP1), CCL2 (gene 6347)
Briefly: BSK_CASM3C_MCP1: BioMAP Diversity Plus: CASM3C Assay for Monocyte Chemoattractant Protein-1 (MCP1) Biomarker Activity (AID 2283046).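 Further: MCP-1 level quantified by ELISA 24 h after dosing.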 The settings on record: primary human coronary artery smooth muscle cells; actives raise or lower the signal.

The nature of experiment [15]: BSK_CASM3C_Proliferation: Cell Proliferation Assessment in the BioMAP Diversity Plus: CASM3C Assay (AID 2283047).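 Further: sulforhodamine B total protein stain as relative cell number at 560 nm; sub-confluent cells exposed 48 h before staining; fitted both ways against DMSO so gain or loss of cell number.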 The following applies: primary human coronary artery smooth muscle cells.
Read-out in experiment [16]: Monokine induced gamma interferon (MIG), CXCL9 (gene 4283)
Briefly: BSK_CASM3C_MIG: BioMAP Diversity Plus: CASM3C Assay for Monokine induced gamma interferon (MIG) Biomarker Activity (AID 2283048).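 Further: MIG protein level measured by ELISA.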 The settings on record: primary human coronary artery smooth muscle cells; actives raise or lower the signal.

Read-out in experiment [17]: serum amyloid A (SAA), SAA1 (gene 6288)
Nature of the experiment: BSK_CASM3C_SAA: BioMAP Diversity Plus: CASM3C Assay for serum amyloid A (SAA) Biomarker Activity (AID 2283049).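 Further: SAA protein level quantified by ELISA.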 The following applies: primary human coronary artery smooth muscle cells; actives raise or lower the signal.

Experiment [18] in a line: BSK_CASM3C_SRB: Viability Assessment in the BioMAP Diversity Plus: CASM3C Assay (AID 2283050). The following applies: primary human coronary artery smooth muscle cells.
Read-out in experiment [19]: Thrombomodulin, THBD (gene 7056)
Briefly: BSK_CASM3C_Thrombomodulin: BioMAP Diversity Plus: CASM3C Assay for Thrombomodulin Biomarker Activity (AID 2283051).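 Further: thrombomodulin protein level measured by ELISA 24 h after dosing.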 The following applies: primary human coronary artery smooth muscle cells; actives raise or lower the signal.

Read-out in experiment [20]: Plasminogen activator inhibitor-1 (PAI1), SERPINE1 (gene 5054)
Nature of the experiment: BSK_BE3C_PAI1: BioMAP Diversity Plus: BE3C Assay for Plasminogen activator inhibitor-1 (PAI1) Biomarker Activity (AID 2283037). The following applies: primary human bronchial epithelial cells; actives raise or lower the signal. The method, boiled down: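 PAI-1 was measured by ELISA in human primary bronchial epithelial cultures 24 h after chemical dosing, with cytotoxicity checked by SRB total-protein staining in parallel cultures. Activity was fitted in both directions relative to DMSO.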

The source made the active and inactive calls. How the source made its calls: active means hit-call score of the fitted dose curve at least 0.9, where 1 is the maximum; inactive means score below 0.9.

The AC50 is the concentration giving half of the maximal activity seen.

On to `O=C1CCCCCN1`, for which the result in [1], in [2], in experiment [3], in [4], in experiment [5] and in experiment [6] was inactive. In addition, the outcome in experiment [7], in experiment [8], in experiment [9], in [10], in experiment [11] and in [12] was inactive. For the same compound, the outcome in experiment [13], in experiment [14], in [15], in [16], in [17] and in [18] was inactive. The outcome in [19] was inactive.

Consider `O=C(CCCCCCCCc1cccnc1)N1CCC(C=C(c2ccccc2)c2ccccc2)CC1`, for which the AC50 in [1] was 17.6 µM (active); in experiment [2], 12.7 µM (active); in experiment [3], 24.5 µM (active); in [4], 27.9 µM (active); in experiment [5] it was 23.7 µM (active); in [20], 19.3 µM (active). The AC50 in experiment [6] was 24.7 µM (active); in [9], 19.5 µM (active); in experiment [10] it was 38.3 µM (active); in [11], 35 µM (active); in experiment [12] it was 38 µM (active); in experiment [13], 34.3 µM (active). Also, the AC50 in [14] was 38.2 µM (active); in experiment [15], 35.4 µM (active); in experiment [16], 38.3 µM (active); in experiment [17], 37.5 µM (active); in [18], 39.1 µM (active). Besides, the outcome in [8] and in experiment [19] was inactive.

With `C=CC(=C)CCC=C(C)C`, the outcome in [1], in experiment [2], in [3], in [4], in experiment [5] and in experiment [20] was inactive. Further, the result in experiment [6], in [8], in experiment [9], in experiment [10], in experiment [11] and in [12] was inactive. The outcome in [13], in experiment [14], in [15], in experiment [16], in experiment [17] and in experiment [18] was inactive. Besides, in experiment [19], the result was inactive.

In the case of `Cc1ccc(S(=O)(=O)O)cc1C`, the result in experiment [1], in experiment [2], in experiment [3], in experiment [4], in experiment [5] and in [6] was inactive. For the same compound, the outcome in [7], in [8], in [9], in [10], in experiment [11] and in [12] was inactive. Also, the outcome in experiment [13], in experiment [14], in [15], in [16], in experiment [17] and in experiment [18] was inactive. In addition, in [19], the result was inactive.

For `CCOCCO`, the result in [1], in experiment [2], in experiment [3], in experiment [4], in [5] and in experiment [20] was inactive. Moreover, the result in [6], in experiment [8], in experiment [9], in experiment [10], in experiment [11] and in experiment [12] was inactive. For the same compound, the result in experiment [13], in experiment [14], in experiment [15], in experiment [16], in experiment [17] and in experiment [18] was inactive. In [19], the result was inactive.

As for `Fc1ccccc1[C@@H](F)COC1CCC(Nc2ncnc3[nH]ncc23)CC1` (some centres undefined), the outcome in experiment [1], in [2], in experiment [3], in experiment [4], in experiment [5] and in [6] was inactive. For the same compound, the outcome in [7], in [8], in experiment [9], in [10], in experiment [12] and in experiment [13] was inactive. Moreover, the result in [14], in [16], in experiment [17], in [18] and in experiment [19] was inactive. Also, the AC50 in [11] was 6.88 µM (active); in experiment [15] it was 29.2 µM (active).
